# According to PubChem BioAssay AID488789 (Broad Institute, 2010):
# Entries with a potency or affinity are not part of this list. Records with an inconclusive call do not appear. A number with no mark means an inactive call.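 The calls were made as follows: active = samples whose fitted half-maximal inhibition concentration is no more than ten times the top valid dose tested; inconclusive = flat response between -70 and -30, or invalid curve fit; inactive = flat within 30 of zero, potency above limit, or signal rising.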
# Molecular target: Trypsin (Sus scrofa) (UniProt P00761)
# Sequence (P00761 whole entry, looked up): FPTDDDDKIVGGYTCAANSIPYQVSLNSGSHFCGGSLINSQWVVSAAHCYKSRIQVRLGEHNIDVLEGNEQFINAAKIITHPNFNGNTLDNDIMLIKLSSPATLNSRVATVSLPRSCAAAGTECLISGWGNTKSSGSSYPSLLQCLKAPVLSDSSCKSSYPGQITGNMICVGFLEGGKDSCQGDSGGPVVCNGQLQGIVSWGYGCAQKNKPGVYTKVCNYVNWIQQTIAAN
# Assay: trypsin protease activity blockade – biochemical, quenched peptide fluorescence, cherry-pick, selectivity assay for Rce1 protease inhibitor project, dose response (AID 488789)
# Settings: porcine trypsin, quenched peptide cleavage fluorescence; series mostly up to 10 µM; activity change, negative = inhibition: at the top concentration
row,SMILES,"activity change, negative = inhibition"
1,Cc1ccc(-c2cc3cccc[n+]3cc2-c2ccc(C)cc2)cc1,16.4%
2,CCCNC(=O)c1c(N)n(-c2ccc(S(N)(=O)=O)cc2)c2nc3ccccc3nc12,-3.19%
3,CCC(=O)Nc1cc(-c2nn(CC(=O)N3CCCCC3)c(=O)c3ccccc23)ccc1N1CCOCC1,-2.62%
4,Cc1cc(C)c2nc(N(CCCN(C)C)C(=O)c3ccc4c(c3)CCCC4)sc2c1,-3.58%
5,CCC(COC)NC(=O)CCc1nnc(Cc2cccc(C(F)(F)F)c2)o1 (configuration not stated),3.73%
6,CC(=O)c1ccc(-c2ccc(C(=O)N3CCC(C(N)=O)CC3)o2)cc1,15.8%
7,CCOC(=O)C1=C(C)OC(N)=C(C#N)C1c1cc2c(cc1[N+](=O)[O-])OCO2 (configuration not stated),8.41%
8,Oc1c(N=NC(=S)Nc2ccccc2F)c2ccccc2n1Cc1ccccc1F,2.08%
9,O=S(=O)(CC(CN1CCOCC1)N1CCOCC1)c1ccccc1 (configuration not stated),1.85%
10,NC(=O)[C@H]1CC2(CC(c3cccc(NC(=O)COc4ccc(Cl)cc4)c3)=NO2)CN1C(=O)C(c1ccccc1)c1ccccc1 (some centres not stated),8.16%
11,CSc1ccc(/C=C/C(=O)OCC(=O)NC(C)C)cc1,3.28%
12,O=S(=O)(c1ccc(-c2csc(Nc3ccc(F)cc3)n2)cc1)N1CCCC1,-4.3%
13,Cc1cc(N2CCN(C(c3ccccc3)c3ccccc3)CC2)n2ncnc2n1,6.42%
14,O=C(c1cnc(Cl)c(Cl)c1)N1CCC(Cc2ccccc2)CC1,5.08%
15,COc1cccc(NC(=O)Nc2cccn(Cc3ccc(C)cc3)c2=O)c1,5.65%
16,CCOc1ccc(-c2nc(CCl)cs2)cc1OC,-9.87%
17,CC(=O)N[C@@H](C)c1nc2ccccc2n1CCCN1CCN(c2nc(-c3ccc(C)cc3)cs2)CC1,2.36%
